Compounds without any hit were thinned out: in the full panel of roughly 83,000, 20% have a hit.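 Values shown are percent growth following 48 h exposure of cells in 96-well plates to a single concentration of compound; below 10 was considered active.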 A number with no mark means an inactive call. The source made the active and inactive calls.

Results on eight molecules are retold here after PubChem BioAssay (NCI).

Among the test systems are NCI-H23 lung; NCI-H226 lung; NCI-H322M lung; HOP-62 NSCLC; NCI-H460 lung; HOP-92 NSCLC; NCI-H522 lung; A549/ATCC NSCLC; 786-0 renal; COLO 205 colon; DU-145 prostate; K-562 leukemia; MALME-3M melanoma; MDA-MB-231 breast; RXF 393 renal; SF-268 CNS; SF-295 CNS; SF-539 CNS; UACC-257 melanoma; M14 melanoma.
Holding throughout (assay): NCI-60 one-dose screen, 48 h (100 = growth as untreated, 0 = no growth, -100 = all killed)
Common to all, as to details: 10 µM unless noted

On to `Cc1ccc(Nc2nc(N)nc(N)c2N=O)cc1Cl`, for which the growth with NCI-H23 lung is 71.9%; with NCI-H226 lung it was 94.1%; with NCI-H322M lung, 104%; in the experiment with HOP-62 NSCLC it was 76%; in the experiment with NCI-H460 lung it was 102%; in the experiment with HOP-92 NSCLC, 63%. The growth in the experiment with NCI-H522 lung was 75.4%; in the experiment with A549/ATCC NSCLC, 98.3%; with 786-0 renal, 79.4%; in the experiment with COLO 205 colon it was 111%; in the experiment on DU-145 prostate, 73.7%; in the experiment with K-562 leukemia, 69.9%. The growth in the experiment on MALME-3M melanoma is 82.2%; in the experiment on MDA-MB-231 breast, 95.6%; with RXF 393 renal, 91.8%; in the experiment with SF-268 CNS, 65.6%; in the experiment with SF-295 CNS, 105%; with SF-539 CNS it was 82%. Further, the growth with UACC-257 melanoma is 92.2%; with M14 melanoma it was 88.4%.
On to `Clc1ccc2c(NCCCn3cnc4c(N5CCCC5)nc(Cl)nc43)ccnc2c1`, for which the growth is 98.7% in the experiment with NCI-H23 lung; 102% in the experiment with NCI-H226 lung; 92.7% in the experiment on NCI-H322M lung; 91.5% in the experiment with HOP-62 NSCLC; 107% in the experiment on NCI-H460 lung; 107% with HOP-92 NSCLC. Also, the growth in the experiment on NCI-H522 lung is 91.5%; with A549/ATCC NSCLC, 96.5%; in the experiment on 786-0 renal, 96.4%; in the experiment on COLO 205 colon it was 88.2%; with DU-145 prostate, 106%; in the experiment on K-562 leukemia, 90.4%. Moreover, the growth in the experiment on MALME-3M melanoma was 101%; with MDA-MB-231 breast, 89.8%; with RXF 393 renal, 123%; with SF-268 CNS, 94.4%; in the experiment with SF-295 CNS, 101%; in the experiment on SF-539 CNS, 99.1%. For the same molecule, the growth was 102% with UACC-257 melanoma and 93.9% in the experiment on M14 melanoma.
As for `CCCCCCCCOC(=O)c1c(C)[nH]c(/C=C2\N=C(c3ccc[nH]3)C=C2OC)c1C`, the growth in the experiment with NCI-H23 lung is 3.19% (active); with NCI-H226 lung, 9.15% (active); in the experiment on NCI-H322M lung it was 26%; in the experiment with HOP-62 NSCLC it was 12.7%; in the experiment with NCI-H460 lung, 10.2%; with HOP-92 NSCLC it was -12.5% (active). The growth was 4.04% (active) in the experiment with NCI-H522 lung; -10.9% (active) in the experiment on A549/ATCC NSCLC; -40.1% (active) with 786-0 renal; -33.7% (active) with COLO 205 colon; 23.3% in the experiment on DU-145 prostate; 10.8% in the experiment with K-562 leukemia. The growth with MALME-3M melanoma was -42.9% (active); with MDA-MB-231 breast, -5.15% (active); in the experiment with RXF 393 renal, -19.9% (active); in the experiment with SF-268 CNS it was 24%; in the experiment with SF-295 CNS, -34.7% (active); in the experiment with SF-539 CNS, 3.4% (active). The growth is -15.2% (active) in the experiment on UACC-257 melanoma and -56.1% (active) in the experiment with M14 melanoma.
With `CC1=C([Se]CC(OC(=O)[C@@H](CO)NC(=O)OC(C)(C)C)C(=O)NCCCCCC(=O)OCc2ccccc2)C(=O)c2ccccc2C1=O` (stereo not given in full), the growth in the experiment on NCI-H23 lung was -77.8% (active); in the experiment on NCI-H226 lung, -85.4% (active); in the experiment on NCI-H322M lung it was -74% (active); with HOP-62 NSCLC, -100% (active); in the experiment with NCI-H460 lung, -4.97% (active); in the experiment with HOP-92 NSCLC, -75.3% (active). Besides, the growth is -94.6% (active) in the experiment with NCI-H522 lung; -24% (active) in the experiment with A549/ATCC NSCLC; -97.3% (active) with 786-0 renal; 10.2% in the experiment with COLO 205 colon; -54.6% (active) in the experiment on DU-145 prostate; -4.48% (active) in the experiment with K-562 leukemia. Further, the growth in the experiment on MALME-3M melanoma is -68.1% (active); with MDA-MB-231 breast, -54.4% (active); in the experiment with RXF 393 renal, -99.4% (active); in the experiment with SF-268 CNS, -2.71% (active); in the experiment on SF-295 CNS, -38.4% (active); with SF-539 CNS, -92.6% (active). Besides, the results for the growth in the experiment with UACC-257 melanoma and with M14 melanoma were -94% (active) and -95% (active), respectively.
Turning to `CC1=C(C(=O)OCc2ccccc2)C(c2ccc3c(c2)OCO3)n2c(nc3ccccc32)N1` (stereo not given), the growth was 49.3% in the experiment with NCI-H23 lung; 58.2% with NCI-H226 lung; 47% in the experiment on NCI-H322M lung; 44.2% in the experiment with HOP-62 NSCLC; 6.62% (active) with NCI-H460 lung; 78.5% in the experiment on HOP-92 NSCLC. The growth with NCI-H522 lung was 26.3%; in the experiment with A549/ATCC NSCLC, 47.1%; in the experiment with 786-0 renal, 43.1%; with COLO 205 colon, 37.2%; in the experiment with DU-145 prostate it was 53.5%; with K-562 leukemia it was 13.8%. For the same molecule, the growth in the experiment with MALME-3M melanoma was 39.7%; in the experiment with MDA-MB-231 breast, 68.6%; in the experiment with RXF 393 renal, 53.2%; in the experiment on SF-268 CNS, 59.6%; in the experiment with SF-295 CNS, 20.4%; with SF-539 CNS, 9.94% (active). In addition, the growth with UACC-257 melanoma is 60.4%; in the experiment on M14 melanoma, 28.1%.
With `C=CC(=O)Nc1ccc2ncnc(Nc3cccc(NS(=O)(=O)CCC)c3Cl)c2c1`, the growth with NCI-H23 lung was 68.9%; in the experiment with NCI-H226 lung, 46.7%; with NCI-H322M lung it was 15.8%; in the experiment with HOP-62 NSCLC, 67.3%; in the experiment on NCI-H460 lung, 68.6%; with HOP-92 NSCLC it was 35.1%. Also, the growth with NCI-H522 lung was 17.8%; in the experiment on A549/ATCC NSCLC, 50.8%; in the experiment with 786-0 renal it was 42.4%; in the experiment on COLO 205 colon, 12%; in the experiment on DU-145 prostate it was 37.8%; in the experiment on K-562 leukemia, 67.2%. In addition, the growth in the experiment on MALME-3M melanoma is 7.81% (active); in the experiment on MDA-MB-231 breast, 24.3%; with RXF 393 renal, 15.1%; in the experiment with SF-268 CNS, 48%; in the experiment with SF-295 CNS, 72.9%; in the experiment with SF-539 CNS, 44.4%. For the same molecule, the growth was 5.07% (active) in the experiment on UACC-257 melanoma and 19.6% with M14 melanoma.
For the molecule `COC(=O)c1ccc(-n2cc(CCCOS(=O)(=O)c3ccc(F)cc3)nn2)cc1`, the growth in the experiment on NCI-H23 lung was 98.1%; with NCI-H226 lung, 97.9%; in the experiment with NCI-H322M lung it was 102%; in the experiment with HOP-62 NSCLC, 106%; in the experiment with NCI-H460 lung, 102%; with HOP-92 NSCLC, 100%. Besides, the growth is 93.7% with NCI-H522 lung; 97% in the experiment with A549/ATCC NSCLC; 97.1% with 786-0 renal; 107% in the experiment with COLO 205 colon; 107% in the experiment with DU-145 prostate; 95.5% with K-562 leukemia. For the same molecule, the growth with MALME-3M melanoma is 98.6%; with MDA-MB-231 breast, 106%; in the experiment on RXF 393 renal, 105%; in the experiment with SF-268 CNS, 98.6%; with SF-295 CNS, 102%; in the experiment on SF-539 CNS it was 96.7%. Moreover, the growth is 97.2% in the experiment on UACC-257 melanoma and 104% in the experiment with M14 melanoma.
Consider `COC(=O)CNC(=O)c1ccc(NC(=O)c2[nH]c(C)c(Cl)c2Cl)c(O[C@H]2CCNC2)c1`, for which the growth with NCI-H23 lung is 98.7%; in the experiment on NCI-H226 lung, 104%; in the experiment with NCI-H322M lung it was 109%; in the experiment on HOP-62 NSCLC it was 95.6%; in the experiment on NCI-H460 lung it was 108%; in the experiment on HOP-92 NSCLC, 99%. Moreover, the growth was 97.7% in the experiment with NCI-H522 lung; 105% in the experiment on A549/ATCC NSCLC; 102% in the experiment with 786-0 renal; 110% in the experiment with COLO 205 colon; 110% in the experiment with DU-145 prostate; 90.7% in the experiment with K-562 leukemia. For the same molecule, the growth is 109% in the experiment with MALME-3M melanoma; 105% with MDA-MB-231 breast; 111% with RXF 393 renal; 102% in the experiment on SF-268 CNS; 105% with SF-295 CNS; 98% with SF-539 CNS. Further, the growth in the experiment on UACC-257 melanoma was 103%; with M14 melanoma, 107%.
